Screens (PubChem BioAssay)
Hits are enriched below; roughly 3.5% of the tested compounds scored in any of these assays.
FBW7 act = human FBW7 E3 ligase activation, primary screen. Q969H0. AlphaScreen FBW7–phospho-cyclin E peptide binding, activator screen. normalized activity (activation), % at 26.1 µM. 650,000 compounds, 0.13% hits. AID 1259310; in the data active means normalized activity above about 1.9%;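 further: purified mutant Fbw7 with reduced substrate affinity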
MITF primary = human MITF inhibition, primary screen; 650,000 compounds, 0.91% hits; AID 1259374; inhibition, % at 2.6 µM; AlphaScreen MITF homodimerization, bead proximity signal; O75030; in the data active means inhibition above about 50%;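 further: 0% = vehicle wells with protein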
GPR151 ag = human GPR151 activation. Q8TDV0. PathHunter beta-arrestin GPR151 cells, luminescence. activation, % at 11.2 µM. 650,000 compounds, 1% hits; in the data active means activation above about 4.9%;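 further: 0% = median of compound wells and 100% = cells with positive control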
Target sequence (Q8TDV0 whole entry, looked up): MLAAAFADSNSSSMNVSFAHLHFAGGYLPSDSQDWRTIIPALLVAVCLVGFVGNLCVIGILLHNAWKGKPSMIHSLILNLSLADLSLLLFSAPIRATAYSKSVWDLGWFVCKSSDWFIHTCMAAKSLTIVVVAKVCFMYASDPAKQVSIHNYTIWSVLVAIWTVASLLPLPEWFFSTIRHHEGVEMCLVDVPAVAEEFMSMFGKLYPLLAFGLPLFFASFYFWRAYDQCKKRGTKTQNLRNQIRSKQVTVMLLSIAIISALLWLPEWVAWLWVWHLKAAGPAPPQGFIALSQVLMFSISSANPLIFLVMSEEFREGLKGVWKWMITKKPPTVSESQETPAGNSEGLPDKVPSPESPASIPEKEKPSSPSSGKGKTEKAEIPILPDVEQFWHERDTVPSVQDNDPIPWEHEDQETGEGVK
TEAD-YAP inh = TEAD-YAP interaction inhibition; HEK-TIYL cells, TEAD-Gal4/YAP UAS-luciferase luminescence; inhibition, % at 9.12 µM; 640,000 compounds, 1.4% hits; in the data active means inhibition above about 32%;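 further: 0% = median of test compound wells and 100% = reference inhibitor wells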
MITF confirm = human MITF inhibition, confirmation | shares compounds with MITF primary | AlphaScreen MITF homodimerization, biotin/His-MITF beads | inhibition, % at 2.6 µM | 4,700 compounds, 16% hits;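 active means inhibition above a cutoff derived from the DMSO control wells, cut at about 28% in these data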;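 further: 0% = MITF dimer wells with DMSO only; inhibitors lower the bead chemiluminescence by keeping MITF from dimerizing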
AS interf DR = optically interferes with AlphaScreen signal in dose response; shares compounds with MITF primary; AlphaScreen optical interference counterscreen, cell-free; IC50, µM; 480 compounds, 6% hits; AID 1259373; call rule not given here
AlphaScreen intf2 = optically interferes with AlphaScreen signal; shares compounds with MITF primary; LysRS AlphaScreen counterscreen, signal interference, triplicate; inhibition, % at 2.6 µM; 4,700 compounds, 7.6% hits;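 active means inhibition above a cutoff derived from the DMSO control wells, cut at about 30% in these data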
Active calls of the source: *; x = no result shown.

SMILES | FBW7 act | MITF primary | GPR151 ag | TEAD-YAP inh | MITF confirm | AlphaScreen intf2 | others
COc1cc(Nc2cc(-c3cccc(C(C)=O)c3)nc(N)n2)cc(OC)c1OC | 0 | 0 | -1 | -25 | x | x
O=C1c2ccccc2S(=O)(=O)N1C(=O)c1c(Cl)nc2sccn12 | 1 | 13 | 0 | -3 | x | x
CSc1ccccc1NC(=O)c1cnn2c(C(F)(F)F)cc(-c3cccs3)nc12 | 1 | 75* | -1 | 3 | 9 | -1
COc1cccc(-c2cc(CNC(=O)c3ccc4c(c3)OCO4)no2)c1 | 0 | 51* | 1 | 3 | 9 | -11
COc1ccc(OC)c(CN2CCN(Cc3ccc(C(F)(F)F)cc3)CC2)c1 | 0 | 78* | 0 | -5 | 10 | 21
CN1CCN(c2ccc(NC(=O)c3ccc(C#N)cc3F)cc2)CC1 | 1 | 18 | 2 | -7 | x | x
O=C(c1ccncc1)N1CCN(C2CCCCCC2)CC1 | 0 | 82* | 2 | -1 | -2 | 0
O=C(Cn1ncn2cccc2c1=O)N1CCc2ccccc2C1 | 0 | 66* | 0 | 7 | 67* | 9 | AS interf DR=>6.5
O=C(Nc1c(F)c(F)cc(F)c1F)C1CCCN(S(=O)(=O)N2CCOCC2)C1 (configuration not stated) | 0 | -8 | 1 | -2 | x | x
O=C(CNCCc1ccc(Cl)cc1)Nc1ccc(C(=O)N2CCCCC2)cc1 | 0 | 58* | 0 | 6 | 9 | 21
CC1CCCC(N2CCN(Cc3cccc([N+](=O)[O-])c3)CC2)C1 (configuration not stated) | 0 | 75* | -1 | -1 | 6 | -4
Fc1ccc(CN2CCN(C3CCN(Cc4ccccc4)CC3)CC2)cc1 | 0 | 14 | 0 | 9 | x | x
CCOc1ccc(CN2CCN(C(=O)c3cccc(F)c3)CC2)cc1 | 0 | 55* | 1 | 19 | 11 | 19
COc1ccc(CCNc2cc(C)nc(Nc3ccncc3)n2)cc1 | 0 | -4 | 1 | -4 | x | x
COc1ccc([N+](=O)[O-])cc1NC(=O)c1ccc(F)cc1 | 0 | 57* | 3 | -1 | -12 | -11
CCCCNCCOCCOc1cccc(Cl)c1 | 0 | 80* | 1 | 6 | 5 | 6
Cc1ccc(S(=O)(=O)NC(C)C(=O)Nc2ccc(C(F)(F)F)cc2)cc1 (configuration not stated) | 0 | -17 | 0 | 7 | x | x
CCN(CC)CCNc1nc(-c2cccs2)c(CC(=O)O)s1 | 0 | 79* | 1 | 5 | -9 | 5
CC(C(=O)N1CCCCC1)N(C)CC(=O)Nc1cccc(F)c1 (configuration not stated) | 1 | 64* | 1 | 8 | 12 | 7
Clc1cc2c(c3ncccc13)OCN(CC1CCCO1)C2 (configuration not stated) | -1 | 88* | 0 | 21 | 100* | 101*
Cc1ccc(CN2CCN(C3CCCCC3)C(CCO)C2)o1 (configuration not stated) | 0 | -2 | -1 | -13 | x | x
Oc1ccccc1-c1cn2cc(Cl)ccc2n1 | 0 | 9 | -2 | -41 | x | x
Cc1ccc(C#N)c(SC(C)(C)C(=O)O)n1 | 1 | 7 | 2 | -1 | x | x
Cc1ccc(-c2nc3cc(NC(=O)c4cccnc4)ccc3o2)cc1C | 0 | 63* | 1 | -34 | 7 | 10
COC(=O)C1=CN(C)C=C(C(=O)OC)C1c1cccc(Cl)c1 | 1 | -3 | 0 | -10 | x | x
COc1cccc(Nc2nc(-c3ccccc3Cl)nc3ccccc23)c1 | 0 | 52* | 0 | 28 | 3 | 9
C=CC1=C(C)C2=Cc3c(C=C)c(C)c4[n]3[Sn+2][n]3c(c(C)c(CCC(=O)O)c3=CC3=NC(=C4)C(C)=C3CCC(=O)O)=CC1=N2 | 0 | 55* | 0 | x | 62* | -17 | AS interf DR=>6.5
CN(C)S(=O)(=O)c1ccc(NC(=O)c2ccccc2S(C)(=O)=O)cc1 | 0 | 3 | 1 | 6 | x | x
CN1[C@@H](C(=O)Nc2cc(Cl)ccc2O)C[C@@H](c2cccs2)NS1(=O)=O | 0 | 70* | 0 | 14 | 9 | 6
